Source: PubChem BioAssay AID652067 (The Scripps Research Institute Molecular Screening Center, 2013)
The whole screen tested about 370,000 compounds, of which about 5,400 (1.5%) were called active. The sample holds actives, similar compounds and a random draw of the others, so the mix is not that of the screen.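 Rule for the calls: active = activation above the mean of all tested compounds plus 3 SD (cut at about 5.5% in these data); inactive = the rest.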

Test system: DAF-12 nuclear receptor (Haemonchus contortus)
Assay: H. contortus DAF-12 nuclear receptor activators, primary screen, cell-based, luminescence, HEK293, lit1-tk-luc reporter (AID 652067);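 note: 100% = response to 3 µM Δ7-dafachronic acid high control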
Settings: HEK293 hcDAF-12 lit1-tk-luc reporter, at 6.8 µM, stronger effect = higher value, 0% DMSO, 100% Δ7-dafachronic acid

| Structure (SMILES) | activation |
| --- | --- |
| CC[C@H](NC(=O)[C@H](Cc1ccccc1)NC(=O)[C@H]1O[C@@H](n2cnc3c(=O)[nH]c(N)nc32)[C@H](O)[C@@H]1O)c1ccccc1 | -0.3% (inactive) |
| COc1ccc(CN2C(=O)N3Cc4cc(OC)ccc4C3CS2(=O)=O)cc1 (stereo not drawn) | -4.29% (inactive) |
| Cc1cccc(C)c1NC(=O)CSc1nc2c([nH]1)c(=O)n(C)c(=O)n2C | -0.94% (inactive) |
| CCCCN1CCN(C(=O)c2ccc3c(c2)NC(=O)C(C)(C)O3)CC1 | 0.06% (inactive) |
| COC(=O)C1CN(CCc2ccccc2)CCS(=O)(=O)N1Cc1ccc(F)cc1 (stereo not drawn) | 1.33% (inactive) |
| O=C(CCn1ccc([N+](=O)[O-])n1)Nc1nccs1 | -1.81% (inactive) |
| Cc1nc(SCC(=O)NC2CCCC2)[nH]c(=O)c1C | 5.79% (active) |
| COCc1[nH]nc2c1C(c1ccccc1)N(c1ccccc1)C2=O (stereo not drawn) | -0.15% (inactive) |
| COc1cc(OC)cc(-c2nc(=S)n3ccsc3n2)c1 | 1.3% (inactive) |
| COc1cc2ccccc2cc1C(=O)N(CCN(C)C)c1nc2c(F)cccc2s1 | 6.37% (active) |
| S=c1[nH]c2ccccc2c2ccccc12 | 0.24% (inactive) |
| COCCN1CCN(C(=O)c2cc(COc3ccc(F)cc3Cl)on2)CC1 | -1.75% (inactive) |
| O=c1[nH]n2c(=O)c3c([nH]c2c1N=Nc1ccccc1)CCC3 | 0.16% (inactive) |
| CCOc1ccc(-n2c(SCC(=O)Nc3cc(C)c(NC(=O)c4ccccc4)cc3OC)nnc2-c2cccc(Cl)c2)cc1 | -2.73% (inactive) |
| O=C(Nc1cccc(F)c1)c1cc(-c2ccco2)nc2ccccc12 | 5.67% (active) |
| COc1ccc(-c2noc(CCC(=O)N3CCN(c4cccc(C)c4)CC3)n2)cc1 | -0.53% (inactive) |
| CCCOc1ccc(NC(=O)CC2C(=O)N(C)C(=S)N2Cc2ccc3c(c2)OCO3)cc1 (stereo not drawn) | -1.25% (inactive) |
| Cc1cccc(N2Cc3ccccc3C2=NC(=O)c2ccc(Cl)nc2)c1 | 5.83% (active) |
| C[C@@H]1ON(C)[C@H]2C[C@H]3c4cc(N5CCOCC5)ccc4CCN3C[C@@H]12 | -1.8% (inactive) |
| Cc1ccc(C(=O)O/N=C(\N)c2ccccn2)cc1Cl | 8.22% (active) |

| Structure (SMILES) | activation |
| --- | --- |
| O=C(c1cc(COc2ccc(F)cc2F)on1)N1CCOCC1 | 1.67% (inactive) |
| COc1ccc(/C(O)=C2/C(=O)C(=O)N(c3nc(C)c(C)s3)C2c2ccco2)cc1 (stereo not drawn) | 1.96% (inactive) |
| CC(C)CNC(=O)OCc1cn(Cc2ccc(F)cc2)nn1 | -2.06% (inactive) |
| Cc1c(Cl)cccc1NC(=O)NCCCN1CCCC1=O | -0.07% (inactive) |
| COc1cc(SC)ccc1C(=O)Nc1cc(C)ccn1 | 9.16% (active) |
| CC(C)Oc1c(Br)cc(Br)cc1/C=N/NC(N)=S | -4.22% (inactive) |
| Nc1ccn([C@@H]2O[C@H](C(=O)N[C@H]3CCCCNC3=O)[C@@H](O)[C@H]2O)c(=O)n1 | 0.58% (inactive) |
| CC1CC(C)CN(CCCNC(=O)c2csc3c2CCCCC3)C1 (stereo not drawn) | 0.75% (inactive) |
| O=C(NCc1ccccc1)[C@@H]1CCCN1C(=O)[C@H]1CCCN1C(=O)c1cccc(Cl)c1 | -0.09% (inactive) |
| Cc1ccc(NC(=O)c2cc(C)nn2-c2ccccc2)c(C)c1 | -2.18% (inactive) |
| CC(C)c1cc(C(=O)O)on1 | -0.85% (inactive) |
| Cc1ccc(OCc2nc3ccccc3n2C)cc1 | 11.3% (active) |
| Cc1cc(C)c(C=NNc2nc3c([nH]2)c(=O)n(C)c(=O)n3C)c(C)c1 | 1.11% (inactive) |
| O=C(CN1CCCc2ccccc21)NCc1ccc(F)cc1 | -1.35% (inactive) |
| CCS(=O)(=O)c1cc([N+](=O)[O-])c(Sc2ccccc2N)s1 | 7.01% (active) |
| Cc1nc2ccc(C(=O)N3CCN(C(=O)C(C)(C)C)CC3)cc2n1C1CCCC1 | -2.87% (inactive) |
| CN(CC(=O)Nc1cccc(F)c1)C(=O)C1CC(=O)N(CCc2ccccc2)C1 (stereo not drawn) | 6.61% (active) |
| C/C(=N\NC(=O)OC(C)(C)C)c1ccc[nH]1 | 1.29% (inactive) |
| COc1ccccc1C(=O)NC(=O)COC(=O)C1CC1 | 0.43% (inactive) |
| O=C(O)Cn1c(Cc2ccccc2)nc2ccccc21 | 0.35% (inactive) |

| Structure (SMILES) | activation |
| --- | --- |
| N[C@@H](Cc1ccccc1)C(=O)N1CCOCC1 | -1.46% (inactive) |
| Cc1cccc(C)c1NC(=O)C(c1cccc2ccccc12)n1c(=O)c(-c2ccco2)nc2ccccc21 (stereo not drawn) | 2.42% (inactive) |
| O=C(c1cccc(C(F)(F)F)c1)N1CC[C@H]2[C@H](CCCN2Cc2cc(F)cc(F)c2)C1 | -0.81% (inactive) |
| O=C1C(=O)N(Cc2ccc(-c3ccsc3)cc2)c2ccc(OC(F)(F)F)cc21 | 1.15% (inactive) |
| CCC(NC(=O)C1C2C=CC3(CN(Cc4ccccc4)C(=O)C13)O2)c1ccccc1 (stereo not drawn) | -1.89% (inactive) |
| COC1=NC2=NCCN2C(OC)=N1 | 0.26% (inactive) |
| CC1=C(C)CC(C(=O)NC(C)CCc2ccccc2)C(C(=O)O)C1 (stereo not drawn) | -2.02% (inactive) |
| Cc1cccc(C(=O)N2CCc3c([nH]c4ccccc34)C2CC(C)C)n1 (stereo not drawn) | 6.78% (active) |
| O=C(Nc1ccc(Br)cc1)OCCN1C(=O)CCC12CCC(c1ccccc1)CC2 (stereo not drawn) | -1.25% (inactive) |
| O=C(OC12CCCN(C1)/C(=C/c1cccnc1)C2)C1CCCC1 (stereo not drawn) | -3.57% (inactive) |
| O=C(C1CCCN1S(=O)(=O)c1ccccc1)N1CCc2ccccc2C1 (stereo not drawn) | -0.91% (inactive) |
| CCOc1ccc2[nH]c(=S)sc2c1 | -0.28% (inactive) |
| O=C(O)c1[nH]c2ccccc2c1C(c1cccc(O)c1)c1c(C(=O)O)[nH]c2ccccc12 | 6.89% (active) |
| CC(C)(C)N1CC(c2nc3ccccc3n2Cc2ccc(F)cc2)CC1=O (stereo not drawn) | 0.33% (inactive) |
| CC(C#N)OC(=O)c1cccnc1SCC(=O)Nc1ccc2c(c1)OCO2 (stereo not drawn) | 7.41% (active) |
| O=C(Nc1cc(F)cc(F)c1)OC1CCC12CCC(c1ccccc1)CC2 (stereo not drawn) | 1.63% (inactive) |
| COC(=O)[C@H](C(C)C)N(CCc1cn(Cc2ccccc2)nn1)S(=O)(=O)c1ccc(F)cc1Br | -3.41% (inactive) |
| C[C@H]1[C@H](c2ccccc2)Oc2cc(Br)ccc2S(=O)(=O)N1Cc1cccc(F)c1 | -0.73% (inactive) |
